In PubChem BioAssay (NCI):
About 83,000 compounds went through this panel and 20% of them were active in at least one assay; those are over-represented in the sample as a whole.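 Single-dose data. Exposure time 48 hours. Values below 10 considered active.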 Unmarked numbers belong to inactive results. The source made the active and inactive calls.

System: MDA-MB-468 breast
Test: NCI-60 one-dose screen, 48 h (100 = growth as untreated, 0 = no growth, -100 = all killed)
Conditions: 10 µM unless noted

| SMILES | growth |
| --- | --- |
| O[C@@H]1CO[C@H]2[C@@H]1OC[C@@H]2O | 96.3% |
| O=C1NN(C(=O)c2ccc(O)cc2)C(c2ccccc2)=N/C1=C\c1cn(-c2ccccc2)nc1-c1ccccc1 | 110% |
| c1ccc(CNc2nc(Nc3ccccc3)nc3ccccc23)cc1 | 13.2% |
| CN(C)CCCOc1ccccc1NC1=C(Cl)C(=O)C(Nc2ccccc2OCCCN(C)C)=C(Cl)C1=O | -60.6% (active) |
| C=CCOC(=O)C1=C(C)N(CC)C(=O)N(CC)C1c1c(Cl)n(C)c2ccccc12 (centres undefined) | 98.2% |
| CCC(C)C(N)C(=O)NNc1n[nH]c(=S)n1N (centres undefined) | 104% |
| O=C(O)CCNC1CCCCC1 | 93.1% |
| COc1cc(C2CC(=O)Nc3c2c(C)nn3-c2nc3ccccc3[nH]2)cc(OC)c1OC (centres undefined) | 96.9% |
| C=CCn1cc(-c2nc3ccccc3s2)c2cc(-c3ccc4c5c(cccc35)C(=O)N(CCO)C4=O)ccc21 | 96% |
| COc1ccc(C(=O)/C=C/c2c(Cl)c3c(c(OC)c2Cl)OCC(=O)N3)cc1 | 12.4% |
| COc1ccc(NC(=O)c2c(Nc3ccc(OC)cc3OC)n[nH]c2N)c(OC)c1 | 82.3% |
| O=P(O)(c1ccccc1)c1ccccc1I | 89.5% |
| Clc1ccc(Cc2ccncc2)cc1 | 99.2% |
| O=C1Nc2ccc(Br)cc2/C1=N\c1nnc(-c2ccc(Cl)cc2)o1 | 51.8% |
| Cc1ccc([N+](=O)[O-])cc1Br | 98.1% |
| O=C(Nc1ccc2ncsc2c1)c1csc(Nc2ccc3[nH]ncc3c2)n1 | 35.6% |
| C=C(C)[C@@H]1CC[C@]2(C(=O)O)CC[C@]3(C)[C@H](CC[C@@H]4[C@@]5(C)CCC(NC(=O)c6cccc(OC(C)=O)c6OC(C)=O)C(C)(C)[C@@H]5CC[C@]43C)[C@@H]12 (some centres undefined) | -5.31% (active) |
| Cc1ccc(NC2=CC(=O)C(=O)c3ccccc32)cc1 | -12.4% (active) |
| O=C(O)c1cn(C2CC2)c2cc(N3CCN(C(=O)C[n+]4cccc5ccccc54)CC3)c(F)cc2c1=O | 71.4% |
| O=C1N=C(c2c(-c3[nH]c(=O)c4ccc(Br)cc4c3O)c(O)c3ccccc3c2O)C(=O)c2cc(Br)ccc21 | -11.5% (active) |
| COc1cc(/C=C2\C(=O)N(c3c(Cl)cccc3Cl)c3ccccc32)cc(OC)c1OCCCCCCn1c2ccccc2c(=O)c2ccccc21 | 108% |
| CC(=O)Nc1cccc(Cl)c1C | 103% |

| SMILES | growth |
| --- | --- |
| c1cn2cc(-c3ccc4cn[nH]c4c3)nc(Nc3ccc(N4CCOCC4)cc3)c2n1 | 61.8% |
| Cn1c(COC(=O)N2CCCCC2)nc2c(N3CCOCC3)nc(-c3ccccc3)nc21 | -61.7% (active) |
| CN(C)c1ccc(/C=C/C=N/NC(=O)c2cc(O)c(O)c(O)c2)cc1 | 89.1% |
| COC(=O)c1ccc2c(c1)nc(-c1ccc(Cl)cc1)n2-c1cc(C(C)(C)C)[nH]n1 | 37.4% |
| C=C(C)[C@@H]1CC[C@]2(C)[C@H](CC=C3[C@@H]4CC(C)(C)CC[C@]4(C(=O)OC)CC[C@]32C)[C@@]1(C)CC/C(N)=N/O | -13% (active) |
| O=C(Nc1ccccc1)OCC1OCOC(COC(=O)Nc2ccccc2)C1OC(=O)Nc1ccccc1 (centres undefined) | -1.51% (active) |
| COc1ccccc1CNc1nc(N)nc2[nH]c3ccc(O)cc3c12 | 45.2% |
| COc1cc(C(c2c[nH]c3ccccc23)N2CCCC2)ccc1OCc1ccccc1 (centres undefined) | 53.9% |
| O=C(N/N=C/c1cc2ccccc2nc1Cl)c1cc(-c2nc3ccccc3[nH]2)nc2ccccc12 | 98.5% |
| Cc1ccc2nc(-c3ccc(OCC(=O)N=Nc4c(O)[nH]c5ccccc45)cc3)[nH]c2c1 | 60.6% |
| Fc1cccc(-c2nc(-c3c[nH]c4ncccc34)cs2)c1 | 29.4% [100 µM] |
| CCNC(=O)N1CCc2cc(OC)c(OCCc3ccc(OC)nc3)cc2C1c1ccc(OC)cc1C (centres undefined) | 26.7% |
| OCCN1CCOCC1 | 117% |
| COc1ccc(CNC(=O)COc2ccc(/C=N/Nc3nc4ccccc4s3)cc2)cc1 | 28.3% |
| Nc1ncnc2c1N=C(c1ccc(Cl)cc1)CC(c1cccc(Nc3ccnc4cc(Cl)ccc34)c1)N2 (centres undefined) | 75% |
| COc1cc(/C=C/C(=O)c2ccc(NC(=O)COc3cccc4cccnc34)cc2)cc(OC)c1OC | 75.6% |
| CN(C)CCCn1c2c(c3cc(-c4ccco4)ccc3c1=O)C(=O)c1ccccc1-2 | 40.2% |
| COc1cc(/C=C/C(=O)c2ccc(O)c(CN3CCN(c4cc5c(cc4F)c(=O)c(C(=O)O)cn5C4CC4)CC3)c2)cc(OC)c1OC | 6.61% (active) |
| CN(C)CCNc1nc2ccccc2c2c(=O)c3ccccc3sc12 | -23.6% (active) |
| C(=N\Nc1ncc(-c2cc3cc4c(cc3o2)OCO4)s1)/c1ccco1 | 27.3% |
| CCOc1ccc(/C=C/C=N/NC(N)=S)cc1 | 80.2% |
| Cc1ccc(S(=O)(=O)Oc2ccc3sc4cccc(NCCN(C)C)c4c(=O)c3c2)cc1 | -91.7% (active) |
